This note sets out measurements from PubChem BioAssay (NCATS).

The structures appear in SMILES notation. Inconclusive results are not listed. Entries that show only a call come without a potency. Values without a mark were called inactive. The source made the active and inactive calls. The call rests on the fitted dose curve.
Potency means the concentration at half of the fitted maximal effect.

A short description of this experiment: A High-Content qHTS Against Drug Library for the Identification of Small Molecules that Inhibit DYT1 Early Onset Primary Dystonia-Associated Cell Pathology (AID 1645839). As to conditions: HEK293 Flp-In EGFP-delE TorsinA, punctate imaging, 48 h; series mostly up to 46.1 µM. The source says:
Nicole Calakos M.D., Ph.D.
Duke University School of Medicine, Durham, NC
In DYT1 dystonia due to delGAG in the TOR1A gene, there is a robust and widely replicated finding of TorsinA protein mislocalization caused when the mutant protein is in excess of the wildtype protein (1-7). Stable HEK293 cell lines were created that replicate this phenomenon. Inducible expression of an EGFP-hu delE TorsinA encoding cDNA causes pronounced punctate cellular distribution. […] This phenotypic difference in EGFP-huTorsinA fusion protein distribution serves as an indicator of cell pathology. […] RNAi screen results with the assay were validated in DYT1 patient cell phenotypes, intersected with a known dystonia gene, and led to discovery of new human genetic dystonia associations.
The bioassay described herein is a high-content image screen with two readouts. The "%pathology" readout is the primary qHTS data channel, while the "cellcount" is the counterscreen qHTS channel. Desired active compounds are those that show inhibition in %pathology channel but no activity or minimal toxicity in cellcount readout.
1. Kustedjo, K., Bracey, M.H., and Cravatt, B.F. (2000). […] J. Biol. Chem. 275, 27933 - 27939.
2. Bragg, D.C., Kaufman, C.A., Kock, N., and Breakefield, X.O. (2004). Inhibition of N-linked glycosylation prevents inclusion formation by the dystonia-related mutant form of torsinA. Mol. Cell. Neurosci. 27, 417 - 426.
3. Gonzalez-Alegre, P., and Paulson, H.L. (2004). Aberrant Cellular Behavior of Mutant TorsinA Implicates Nuclear Envelope Dysfunction in DYT1 Dystonia. J. Neurosci. 24, 2593 - 2601.
4. Goodchild, R.E., and Dauer, W.T. (2004). Mislocalization to the nuclear envelope: an effect of the dystonia-causing torsinA mutation. Proc. Natl. Acad. Sci. U. S. A. 101, 847 - 852.
5. Kock, N., Allchorne, A.J., Sena-Esteves, M., Woolf, C.J., and Breakefield, X.O. (2006). RNAi blocks DYT1 mutant torsinA inclusions in neurons. Neurosci. Lett. 395, 201 - 205.
6. Hewett, J.W., Nery, F.C., Niland, B., Ge, P., Tan, P., Hadwiger, P., Tannous, B.A., Sah, D.W.Y., and Breakefield, X.O. (2008). siRNA knock-down of mutant torsinA restores processing through secretory pathway in DYT1 dystonia cells. Hum. Mol. Genet. 17, 1436 - 1445.
7. Calakos, N., Patel, V.D., Gottron, M., Wang, G., Tran-Viet, K.N., Brewington, D., Beyer, J.L., Steffens, D.C., Krishnan, R.R., and Zuchner, S. (2010). Functional evidence implicating a novel TOR1A mutation in idiopathic, late-onset focal dystonia. J. Med. Genet. 47, 646 - 650.
8. Rittiner* JE, Caffall* ZF, Hernandez-Martinez R, Sanderson SM, Pearson JL, Tsukayama KK, Liu AY, Xiao C, Tracy S, Shipman MK, Hickey P, Johnson J, Scott B, Stacy M, Saunders-Pullman R, Bressman S, Simonyan K, Sharma N, Ozelius LJ, Cirulli ET, Calakos N. Functional Genomic Analyses of Mendelian and Sporadic Disease Identify Impaired eIF2alpha Signaling as a Generalizable Mechanism for Dystonia. Neuron. 2016 Dec 21;92(6):1238-1251. doi: 10.1016/j.neuron.2016.11.012. Epub 2016 Dec 8. PMID: 27939583; PMCID: PMC5320521.
High-content, High-throughput Drug Screening Assay
The TorsinA mislocalization assay was modified from the previously published assay to accommodate compound testing in 1536 well format.1 Briefly, Flp-In T-REx 293 cells from Invitrogen in which a single copy of a cDNA is recombined into a specific genomic locus was used to create tetracycline-inducible expression of cDNA encoding either EGFP-hTOR1A (WT) or EGFP-delE hTOR1A (DYT1). WT and DYT1 cells were diluted to a concentration of 2 x 10^5 cells/mL in reduced serum media (DMEM High Glucose containing 1% tetracycline-tested FBS, 2 mM L-Glutamine, and 1% Penicillin/Streptomycin). 4 µl of WT cells and 4 µl of DTY1 cells were added to column 1 and columns 2-48, respectively, of a poly-D-lysine-coated, low base, black, clear bottom 1536 well plate (Corning, Corning, NY) using the BioRAPTR FRD Microfluidic Workstation (Beckman Coulter, Indianapolis, IN). The final cell number was 800 cells/well. […]
On to `C[C@H]1O[C@H](O[C@H]2[C@H](O)[C@@H](O)[C@@H](O[C@H]3[C@H](O)[C@@H](O)[C@H](O)O[C@@H]3CO)O[C@@H]2CO)[C@H](O)[C@@H](O)[C@@H]1N[C@H]1C=C(CO)[C@@H](O)[C@H](O)[C@H]1O`, for which the Potency entry was “inactive”.

In the case of `CC(C)(C)NCC(O)COc1ccc(NC(=O)NC2CCCCC2)cc1` (stereo not given), the Potency entry was “inactive”.

As to `C[C@@H]1C[C@H]2[C@@H]3C[C@H](F)C4=CC(=O)C=C[C@]4(C)[C@@]3(F)[C@@H](O)C[C@]2(C)[C@@]1(O)C(=O)CO`, the Potency entry was “inactive”.

As for `C/C(=C(\CCOP(=O)(O)O)SC(=O)c1ccccc1)N(C=O)Cc1cnc(C)nc1N`, the % pathology change, negative = correction was -4.46% [at 4.63 µM].

As to `CS(=O)(=O)c1ccc([C@@H](O)[C@@H](CF)NC(=O)C(Cl)Cl)cc1`, the Potency result is “inactive”.

`O=C1NC(=O)[C@@]2(CCOc3ccc(F)cc32)N1`: the Potency entry is “inactive”.

Take `N[C@@H](CSSC[C@H](N)C(=O)O)C(=O)O`: the % pathology change, negative = correction is 10.2% [at 0.369 µM].

On to `CC(COc1ccccc1)NC(C)C(O)c1ccc(O)cc1` (stereo not given), for which the Potency result is “inactive”.

For the compound `C[C@]12CC[C@@H]3c4ccc(O)cc4CC[C@H]3[C@@H]1CC[C@@H]2OC(=O)CCC1CCCC1`, the Potency entry is “inactive”.

On to `C[C@H]1O[C@@H](n2cc(F)c(=O)[nH]c2=O)[C@H](O)[C@@H]1O`, for which the Potency entry was “inactive”.

Consider `CCOC(=O)[C@H](CCc1ccccc1)N[C@@H](C)C(=O)N1C(=O)N(C)C[C@H]1C(=O)O`, for which the Potency entry is “inactive”.

Regarding `NC(CSCC(=O)O)C(=O)O` (stereo not given), the Potency result is “inactive”.

With `COc1ccc(S(=O)(=O)Nc2nnc(CC(C)C)s2)cc1`, the Potency result was “inactive”.

With `CC(C)c1c(C(=O)Nc2ccccc2)c(-c2ccccc2)c(-c2ccc(F)cc2)n1CC[C@@H](O)C[C@@H](O)CC(=O)O`, the Potency result was “inactive”.

Take `CC1(C)[C@@H]2CC[C@@]1(C)C(=O)C2`: the Potency result was “inactive”.

In the case of `Cc1ccc(C(C)C)cc2c(C)ccc1-2`, the Potency entry is “inactive”.

Turning to `C[C@]12C[C@H](O)[C@H]3[C@@H](CCC4=CC(=O)CC[C@@]43C)[C@@H]1CC[C@@H]2C(=O)CO`, the Potency entry is “inactive”.

Take `Cn1cc[nH]c1=S`: the Potency result was “inactive”.

As to `CC[C@@]1(c2ccccc2)NC(=O)N(C)C1=O`, the Potency entry is “inactive”.

`CCOc1nc2cccc(C(=O)O)c2n1Cc1ccc(-c2ccccc2-c2nn[nH]n2)cc1`: the Potency result was “inactive”.

On to `Nc1ccc(S(=O)(=O)Nc2ccccc2)cc1`, for which the Potency entry is “inactive”.

Regarding `CCCOC(=O)c1ccccc1`, the Potency result is “inactive”.

As to `C=Cc1c(C)c2cc3[nH]c(cc4nc(cc5nc(cc1[nH]2)C(C)=C5CCC(=O)O)C(CCC(=O)O)=C4C)c(C)c3C=C`, the Potency result was “inactive”.

As to `C#CCN(C)Cc1ccccc1`, the Potency result is “inactive”.

Take `CC1(C)S[C@@H]2[C@H](NC(=O)Cc3ccccc3)C(=O)N2[C@H]1C(=O)O` (tested in a mixture with another compound): the Potency result is “inactive”.

On to `CC1CC(OC(=O)C(O)c2ccccc2)CC(C)(C)N1C` (stereo not given), for which the Potency result is “inactive”.

For the compound `N[C@H](C(=O)O)c1ccc(O)cc1`, the Potency result was “inactive”.

As for `Nc1nc2c(ncn2CCC(CO)CO)c(=O)[nH]1`, the Potency result was “inactive”.

Consider `CC(O)CN(CCN(CC(C)O)CC(C)O)CC(C)O` (stereo not given), for which the Potency result was “inactive”.

As for `CNCC(O)c1ccc(O)c(O)c1` (stereo not given), the Potency result is “inactive”.

For the compound `O=c1[nH]cnc2c1ncn2[C@@H]1O[C@H](CO)[C@@H](O)[C@H]1O`, the Potency result is “inactive”.

Consider `CN(C)CCCO[C@@H]1[C@H]2OC(C)(C)O[C@H]2O[C@@H]1C(O)CO` (stereo not given in full), for which the Potency result was “inactive”.

Take `OCC(CO)N[C@H]1C[C@](O)(CO)[C@@H](O)[C@H](O)[C@H]1O`: the Potency result is “inactive”.

As to `CCN(CC)C(=O)Nc1ccc(OCC(O)CNC(C)(C)C)c(C(C)=O)c1` (stereo not given), the Potency result is “inactive”.

As for `CNCCC(Oc1ccc(C(F)(F)F)cc1)c1ccccc1` (stereo not given), the Potency is 12.6 µM (active).

With `Cc1cc(CC(=O)O)n(C)c1C(=O)c1ccc(Cl)cc1`, the Potency result is “inactive”.

`COc1ccc2[nH]c(S(=O)Cc3ncc(C)c(OC)c3C)nc2n1` (stereo not given): the Potency entry is “inactive”.

Turning to `CC(C)C(=O)c1c(C(C)C)nn2ccccc12`, the Potency entry was “inactive”.

As to `CN(N=O)C(=O)N[C@@H]1[C@@H](O)[C@H](O)[C@@H](CO)O[C@@H]1O`, the Potency entry is “inactive”.

Consider `c1ccc(CN(CC2=NCCN2)c2ccccc2)cc1`, for which the Potency entry was “inactive”.
